# From PubChem
# Only some compounds are listed: those with a hit (about 27% of all), similar ones and a draw of the others.
# CYP2C9 inhib – inhibitors of human CYP2C9; P11712; CYP2C9 Supersomes, luciferin-H conversion, luminescence; inhibition, % at 5 µM; 96,000 compounds, 20% hits; AID 777;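 active = blocking of liver enzyme CYP2C9 beyond about 50% at 5 µM, limit read from the data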
# Target sequence (P11712 whole entry, looked up): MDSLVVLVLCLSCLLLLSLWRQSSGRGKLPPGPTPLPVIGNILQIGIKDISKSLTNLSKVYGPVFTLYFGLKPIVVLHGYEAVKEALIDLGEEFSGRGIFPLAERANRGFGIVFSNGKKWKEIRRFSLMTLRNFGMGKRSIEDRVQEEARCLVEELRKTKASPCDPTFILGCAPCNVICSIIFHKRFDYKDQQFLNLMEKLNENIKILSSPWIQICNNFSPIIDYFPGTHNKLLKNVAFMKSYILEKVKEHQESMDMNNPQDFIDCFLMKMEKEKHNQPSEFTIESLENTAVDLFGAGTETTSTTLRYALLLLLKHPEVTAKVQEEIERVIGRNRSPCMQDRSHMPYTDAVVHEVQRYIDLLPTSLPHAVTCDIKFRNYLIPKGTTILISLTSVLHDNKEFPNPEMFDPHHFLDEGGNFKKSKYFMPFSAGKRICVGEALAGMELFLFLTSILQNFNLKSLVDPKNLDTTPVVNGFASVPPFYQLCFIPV
# CYP2C19 inhib – blocks human cytochrome P450 2C19. 96,000 compounds, 21% hits. CYP2C19 Supersomes, luciferin-H EGE luminescence, 30 min. inhibition, % at 5 µM. AID 778;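 active = CYP2C19 inhibition above a set limit at 5 µM in the primary screen, cut at about 50% in these data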;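 also: plate controls were negative control wells for no effect and 2.5 mM tranylcypromine positive control for full effect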
# CYP2C9 act – activators of human CYP2C9; P11712; recombinant CYP2C9, luciferin-H conversion, luminescence; stronger effect = higher value; factor 1 = untreated enzyme, 0 = blocked; activation factor at 5 µM; 96,000 compounds, 1.4% hits; AID 1024;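 active = activation factor of 2 or more for CYP2C9 at a 5 µM dose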;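 also: 0 = sulfaphenazole-blocked wells and 1 = vehicle-only wells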
# CYP2C19 act – cytochrome P450 2C19 (human) activation; 96,000 tested, under 10 active; recombinant CYP2C19, luciferin-H EGE luminescence; stronger effect = higher value; 0 = fully inhibited enzyme, 1 = untreated enzyme; activation factor at 5 µM; AID 1025;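 active = activation factor of at least 2 at 5 µM in the primary screen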;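 also: 0 = wells with 2.5 mM tranylcypromine and 1 = vehicle-only wells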
# sEH activator – soluble epoxide hydrolase (human) activation | P34913 | purified human sEH enzymatic activity, activator screen | activation, % at 2 µM | 91,000 compounds, 0.04% hits | AID 717; in the data active = activation above about 37%
# sEH inhibitor – soluble epoxide hydrolase (human) inhibition. P34913. recombinant human sEH enzymatic activity assay. inhibition, % at 2 µM. 91,000 compounds, 0.34% hits; in the data active = inhibition above about 80%
# An asterisk follows results filed as active; · = no result given.
SMILES,CYP2C9 inhib,CYP2C19 inhib,CYP2C9 act,CYP2C19 act,sEH activator,sEH inhibitor
C=CCOc1ccc2ccccc2c1CNc1ncn[nH]1,62*,84*,0.4,0.2,-2,5
CCC1CCCCN1Cc1ccc(OC)c(C)c1 (stereo unspecified),4,12,1,0.9,2,-4
CC1(C)C(=O)N(OCc2ccccc2)C(C)(C)C(=O)N1OCc1ccccc1,36,57*,0.6,0.4,3,-1
CC(C)(C)Cc1nc2ccccc2n1CCc1ccccc1,20,85*,0.8,0.2,-1,1
O=C(CSc1ccccn1)c1ccc2c(c1)OCO2,26,98*,0.7,0,0,0
COc1cc(OC)c(S(=O)(=O)NCc2ccco2)cc1S(=O)(=O)NCc1ccco1,-7,-9,1.1,1.1,-4,9
CCOC(=O)Cn1nc(/C=C/c2ccc(C(C)C)cc2)ccc1=O,19,12,0.8,0.9,-10,10
COc1cccc(C(=O)/C=C/Nc2cccc(O)c2)c1,28,91*,0.7,0.1,5,-6
CCSc1nnc2n(N)c(=O)c3ccccc3n12,-9,-4,1.1,1,4,-4
COc1cccc2cc(C(=O)N3CCN(c4ccc(C)cc4C)CC3)c(=O)oc12,20,17,0.8,0.8,-12,12
CCn1c(NC(=O)c2ccc(F)cc2)c2ccccc2nc1=O,20,72*,0.8,0.3,·,·
CCOC(=O)N1CCN(C(=O)CCNS(=O)(=O)c2cc(Br)cnc2N)CC1,-11,7,1.1,0.9,12,-12
Cc1cc(C)nc(-n2nc(C)cc2NC(=O)c2cccc(S(=O)(=O)N3CCOCC3)c2)n1,28,5,0.7,0.9,·,·
CCOc1ccc(NC(=O)CC2C(=O)N(c3ccccc3)C(=S)N2Cc2ccccn2)cc1 (stereo unspecified),4,47,1,0.5,5,-2
Cc1cc(C)nc(SCC2COc3ccccc3O2)n1 (stereo unspecified),17,47,0.8,0.5,-12,12
O=C(Nc1cccc2cccnc12)c1cccnc1,-112,46,2.1*,0.5,-4,5
Cc1ccc(CSc2nc3c(c(SCC(=O)O)n2)CCCC3)cc1,32,-3,0.7,1,3,-1
CCOc1ccc(NC(=O)CSc2nnc(-c3ccco3)n2C)cc1,12,3,0.9,1,·,·
Cc1ccccc1C(=O)N1CCC(C(=O)Nc2ccc3c(c2)OCCO3)CC1,-21,4,1.2,1,-28,29
COCCn1c(SCC(=O)NC(=O)NC(C)C)nc2ccccc21,30,46,0.7,0.5,2,-1
C=CCNC(=O)c1sc(=S)n(-c2ccc(C(=O)OCC)cc2)c1N,56*,16,0.4,0.8,·,·
CN(C(=O)c1ccncc1)c1nnc(-c2ccncc2)s1,94*,96*,0.1,0,·,·
Cc1noc(C)c1CSc1nc2sc(C)c(C)c2c(=O)n1C1CCCC1,90*,29,0.1,0.7,7,-9
CCOC(=O)/C(=N/Nc1ccc(Cl)cc1)S(=O)(=O)c1ccc(Cl)cc1,9,8,0.9,0.9,19,-16
CC(=O)/C(=C/Nc1ccc(Oc2ccccc2)cc1)c1ccccc1,89*,68*,0.1,0.3,-3,5
SMILES,CYP2C9 inhib,CYP2C19 inhib,CYP2C9 act,CYP2C19 act,sEH activator,sEH inhibitor
CC1CCN(S(=O)(=O)c2ccc(NC(=O)Cc3ccccc3)cc2)CC1,92*,78*,0.1,0.2,-25,25
O=C1CC(Cc2ccccc2)C(=O)N1CCCn1ccnc1 (stereo unspecified),69*,100*,0.3,0,15,-15
CCOc1ccccc1N(CC(=O)NC(C)(C)C)C(=O)Cn1nnc(-c2ccc(C)o2)n1,25,32,0.7,0.7,1,-1
CCOC(=O)c1cc(C#N)c(SCC(=O)c2cc(C#N)c(SC)nc2C)[nH]c1=O,74*,35,0.3,0.6,·,·
COc1ccccc1CNc1n[nH]c(NCc2ccccc2OC)n1,-47,-8,1.5,1.1,2,0
C(=N\c1nccs1)/Nc1nccs1,12,5,0.9,0.9,1,0
N#CC1=C(N2CCCCC2)c2cc3c(n2C1=O)CCCC3,46,45,0.5,0.5,13,-13
COc1ccccc1NC(=O)NC1(C(=O)N2CCCCCC2)CCCCC1,·,·,·,·,-2,5
CCOC(=O)N1CCC(NC(=O)Cn2nc(Cc3ccncc3)c3ccccc3c2=O)CC1,77*,55*,0.2,0.4,·,·
O=C(CSc1nc2ccccc2s1)N1CCCCC1,21,84*,0.8,0.2,-8,6
Cc1cccc(Nc2ncc3c(n2)CC(c2ccco2)CC3=O)c1 (stereo unspecified),16,4,0.8,1,3,-1
CCc1nnc(NC(=O)CSc2nnc(-c3ccncc3)n2C)s1,·,·,·,·,-4,8
CCOc1c2ccc(C(=O)NCc3ccc4c(c3)OCO4)cc2nn1CC,24,20,0.8,0.8,-5,6
Cc1nnc(-c2ccccc2)c[n+]1[O-],-35,-27,1.4,1.3,-11,12
COc1ccccc1CNC(=O)C1=C(C)C(=O)OC12CCC(C)CC2 (stereo unspecified),72*,98*,0.3,0,-4,1
Cc1cc(C)n(C(=O)c2cccc(S(=O)(=O)N3CCCC3)c2)n1,72*,76*,0.3,0.2,·,·
COc1cc2c(cc1NC(=O)c1ccncc1)oc1ccccc12,91*,58*,0.1,0.4,7,-7
CCCn1c(NCc2c[nH]c3ccccc23)nc2ccccc21,32,71*,0.7,0.3,5,-8
Cc1nnc(SCCCN2C(=O)c3ccccc3C2=O)o1,28,60*,0.7,0.4,3,-6
CCOC(=O)Cc1csc(NC(=O)CCNS(=O)(=O)c2ccc3c(c2)CCC(=O)N3)n1,56*,8,0.4,0.9,·,·
CCOc1cc(-c2nc(-c3ccccc3OC)no2)cc(OCC)c1OCC,9,-4,0.9,1,-3,7
